PubChem BioAssay (Tox21)
Activity calls are given as the source filed them. Calls follow the shape of the dose curve; as a rule, active = well fitted curve in the direction sought with a large enough effect in the repeat runs; inconclusive = weak or mixed curves; inactive = flat fitted curve, though single readings scatter.

experiment: qHTS assay to test for compound auto fluorescence at 590 nm (red) in HEK293 cells (AID 720679); conditions: red autofluorescence 540/590 nm; series mostly up to 46 µM
From the text: National Center for Advancing Translational Sciences [NCATS]
NIH Chemical Genomics Center [NCGC]
U.S. Environmental Protection Agency [EPA]
National Institutes of Environmental Health Sciences [NIEHS]
National Toxicology Program [NTP]
U.S. Food and Drug Administration [FDA]
Compound auto fluorescence often interferes with screening of the compound library against various biological targets and signaling pathways. Some of these compounds may have fluorophoric properties. Such properties may interfere with the assay outputs resulting in false positives and/or negatives. To decrease such complications and ensure the compound activities are relevant in terms of biological response, the Tox21 10K compound library was screened for auto fluorescence.
From the fluorophores used as reporter signals in our screening assays, the auto fluorescence equivalencies of compounds against three fluorophores have been evaluated: Triamterene, Fluorescein and Rose Bengal sodium for blue, green and red fluorescence, respectively. The fluorescence intensities were measured using Excitation/Emission wavelengths at 405/460nm, 485/535nm and 540/590nm for blue, green and red labels, respectively. This assay includes the red fluorescence data.
Tox21 Assay Protocol Summary:
2,000 HEK293 cells in 5 uL of culture medium containing 10% dialyzed FBS per well were dispensed into black wall/clear bottom 1536-well plates using a Multidrop Combi Dispenser (Thermo Scientific). The assay plates were incubated for 4-5 hr at 37C to allow cell attachment to the well bottom, followed by the transfer of 23 nL compound or DMSO vehicle by a pintool work station (Kalypsys, San Diego, CA). After the assay plates were incubated overnight at 37C and 5% CO2, fluorescence intensities in the assay plates were measured by an Envision (PerkinElmer, Shelton, CT) plate reader using three labels for measuring blue, green and red fluorescence at […] 460, 535 and 590nm respectively.

SMILES | outcome
CS(=O)(=O)O | inactive
CO[C@]12C[C@@H](COC(=O)c3cncc(Br)c3)CN(C)[C@@H]1Cc1cn(C)c3cccc2c13 | inactive
CCCCCSCCCCC | inactive
O=[N+]([O-])c1ccc(F)cc1F | inactive
CCOC(=O)c1ccc(C)cc1 | inactive
CCOC(=O)C(=O)OCC | inactive
OCCOc1ccc(OCCO)cc1 | inactive
CN1C(=O)N(C)C(O)C1O (stereo not given) | inactive
CN(C)CCCN1c2ccccc2CCc2ccc(Cl)cc21 | inactive
CC(C)NCC(O)c1ccc(NS(C)(=O)=O)cc1 (stereo not given) | inactive
CC(C[N+](C)(C)C)OC(N)=O (stereo not given) | inactive
CC(C)(c1ccc(O)cc1)c1ccc(O)cc1 | inactive
FC1(F)C(F)(F)C(F)(F)C2(F)C(F)(F)C(F)(F)C(F)(F)C(F)(F)C2(F)C1(F)F (stereo not given) | inactive
O=C1CCCC(=O)C1 | inactive
CC1(C)CO[C@@H](CC(=O)O)CN1 | inactive
O=C(O)COc1nn(Cc2ccccc2)c2ccccc12 | inactive
Nc1nc2c(ncn2COC(CO)CO)c(=O)[nH]1 | inactive
N[C@@H](C(=O)N[C@@H]1C(=O)N2C(C(=O)O)=C(Cl)CS[C@H]12)c1ccccc1 | inactive
CCCCCCCCCCCCN(CCCCCCCCCCCC)CCCCCCCCCCCC | inactive
CCSC(=O)N(CC(C)C)CC(C)C | inactive

SMILES | outcome
COc1cc(C(=O)N2CCCCCCC2)cc(OC)c1OC | inactive
N[C@H](C(=O)O)c1ccc(O)cc1 | inactive
CCOC(=O)[C@H](CCc1ccccc1)N[C@@H](C)C(=O)N1[C@H](C(=O)O)C[C@@H]2CCC[C@@H]21 | inactive
C[C@](N)(Cc1ccc(O)cc1)C(=O)O | inactive
CCN(CC)CCOCCOC(=O)C1(c2ccccc2)CCCC1 | inactive
CC(C)(O)C#CC(C)(C)O | inactive
O=C(CCCN1CCN(c2ccccn2)CC1)c1ccc(F)cc1 | inactive
CC(C)=CCCC(C)CC(=O)O (stereo not given) | inactive
CC(=O)N(CC(O)CO)c1c(I)c(C(=O)NCCO)c(I)c(C(=O)NCC(O)CO)c1I (stereo not given) | inactive
NCCCNCCSP(=O)(O)O | inactive
C=C(C)CS(=O)(=O)O | inactive
CC(C)(O)C(=O)c1ccccc1 | inactive
N=C(N)c1ccccc1 | inactive
O=C(O)CCCc1ccccc1 | inactive
NC(CSCC(=O)O)C(=O)O (stereo not given) | inactive
OC1CCCCC1c1ccccc1 (stereo not given) | inactive
CCOC(=O)Nc1ccc(NCc2ccc(F)cc2)nc1N | inactive
O=C(O)Cc1ccc(CCNS(=O)(=O)c2ccc(Cl)cc2)cc1 | inactive
O=C[C@H](O)[C@@H](O)[C@H](O)[C@H](O)CO | inactive
CC(C)(C)c1nnc(NS(=O)(=O)c2ccccc2)s1 | inactive
